# Bioassay records deposited in PubChem BioAssay by National Center for Advancing Translational Sciences (NCATS).
# HCMV antiviral: inhibitors of human cytomegalovirus; HFF cells, HCMV-luciferase reporter, 72 h; active compounds read low; activity change, negative = inhibition, % at 57.5 µM; 410,000 compounds, 4.5% hits; AID 1259415; in the data active = activity change below about -60%; inconclusive = no clear call, values can overlap the other calls; inactive = above about -39%; also: % is scaled to controls: 0 for no effect and ±100 for the full control effect
#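 Compounds were evaluated in HFFs infected with an HCMV luciferase reporter virus (MOI 1 PFU/cell). Luciferase in lysates collected 72 h post infection served as the replication measure.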
# LASV entry inh: inhibitors of Lassa virus binding or cell entry | 300,000 compounds, 1.2% hits | Lassa virus pseudotype entry inhibition, cell reporter | Potency, µM (highest dose often 37.9 µM), inactives show at the highest dose activity change, negative = inhibition, usual class: inhibitors; calls by dose curve; tested in HEK293 cells; also: potency is read from the fitted curve at half-maximal effect; % is scaled to controls: 0 for no effect and ±100 for the full control effect; nearly all actives have a fitted effect of over 50% in size
# SARS PLP yeast: SARS-CoV PLP inhibition in yeast; 330,000 compounds, 0.19% hits; S. cerevisiae expressing SARS-CoV PLpro, growth rescue; Potency, µM (doses to about 32.9 µM), for inactives: at the highest dose activity, positive = growth rescue, most hits filed as activators; calls by dose curve; also: potency is read from the fitted curve at half-maximal effect; 0% is about no effect; nearly all actives have a fitted effect of over 55% in size
# Marburg entry inh: blocks Marburg virus binding to or entry into cells | 300,000 compounds, 1.8% hits | Marburg virus pseudotyped entry inhibition, cell reporter | Potency, µM (titrated, usually from 37.8 µM), for inactives: top-dose activity change, negative = inhibition, hits mostly inhibitors; calls by dose curve; tested in HEK293 cells; also: potency is read from the fitted curve at half-maximal effect; % is scaled to controls: 0 for no effect and ±100 for the full control effect
# HCV inhibitor: inhibitors of hepatitis C virus infection; 340,000 compounds, 3.4% hits; Huh7.5.1 HCVcc-Cre infection, luciferase reporter, 44 h; Potency, µM (highest dose often 41.8 µM), for the others: top-dose activity change, negative = inhibition, actives largely listed as inhibitors; active = well fitted inhibition curve with a large enough effect; inconclusive = small, poorly fitted or top-dose-only effect, or another doubt; inactive = no such curve, though single readings can be large or run the other way; also: potency is read from the fitted curve at half-maximal effect; % is scaled to controls: 0 for no effect and ±100 for the full control effect
#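 Infectious HCVcc-Cre (~0.5 moi) was added to cells just after compound, with cells seeded 4 h earlier at 1,000 per well. Luciferase activity after 44 h culture reported infection; substrate was incubated 15 min at room temperature before reading.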
# FMDV inh: foot and mouth disease virus antiviral activity | FMDV antiviral cell-based qHTS | 410,000 compounds, 1.2% hits | Potency, µM (titrated, usually from 57.9 µM), for inactives: at the highest dose activity change, negative = inhibition, most hits filed as inhibitors; calls by dose curve; tested in HEK293T cells; also: read-out not given here; potency is read from the fitted curve at half-maximal effect; % is scaled to controls: 0 for no effect and ±100 for the full control effect; nearly all actives have a fitted effect of over 45% in size
# Starred values were filed as active, the others as inactive; ? = inconclusive; · = not tested or not shown; [ ] = another dose, or the depositor's remark. Shown are actives, neighbours in structure and some others; about 8% of the full set was active somewhere.
SMILES,HCMV antiviral,LASV entry inh,SARS PLP yeast,Marburg entry inh,HCV inhibitor,FMDV inh
C[C@@H](C(=O)Nc1ccc2ccccc2c1)[C@H]1C[C@]1(C)[C@H](NS(=O)(=O)c1ccc(-c2ccccc2)cc1)c1ccccc1,-15.0,-20.6%,4.7%,11.6µM*,22.3%[8.37 µM],2.9%
Cc1ccc(NCc2nc3ccccc3n2C)c(C)c1,36.8,?,-2.3%,2.51µM*,18.3%,-0.7%
Cc1ccc(C(=O)c2c3ccccc3[n+]([O-])n2CCC(=O)O)cc1,-6.2,·,-12.9%,·,12.7%,62.8%
CCCn1nnnc1NCc1ccc(SC)cc1,1.0,·,-2.5%,·,9.9%,0.0%
Cc1ccc(S(=O)(=O)c2nc(S(C)(=O)=O)sc2N2CCC(O)CC2)cc1,-20.2,·,0.4%,·,2.6%,-3.7%
Cc1ccc(Cl)cc1-n1ncc2c(NCCC3=CCCCC3)ncnc21,-6.6,-10.1%[46.1 µM],·,·,·,-13.3%
OC1(c2ccc(OC(F)F)cc2)CSC(=Nc2cccnc2)N1Cc1ccco1 (stereo unspecified),-9.4,?,-4.2%,?,11.2µM*,8.91µM*
COc1ccc(OCCN2C(=O)c3ccccc3C2=O)cc1,4.8,28.6%,-3.6%,1.9%[46.1 µM],-2.7%,53.3%
O=C(CN(CCc1ccccc1)C(=O)c1csnn1)NC1CCCC1,?,·,0.6%,·,-6.4%,-12.5%
COc1ccccc1N1CCN(c2ncnc3c2cnn3-c2cc(Cl)ccc2C)CC1,?,-8.1%[46.1 µM],·,·,·,11.2µM*
O=C(Cn1ccccc1=S)c1ccc(Cl)c(Cl)c1,?,-2.4%,·,5.1%[46.1 µM],-6.5%,-18.3%
CCOc1cc(/C=C2\N=C(SC(C)C(N)=O)N(c3ccc(OC(F)F)cc3)C2=O)ccc1O (stereo unspecified),-62.3*,·,1.4%,·,?,-10.2%
Cc1c(Cl)cccc1NC(=S)NC(=O)c1cncc(Br)c1,-65.4*,3.16µM*,·,-5.1%[46.1 µM],6.4%,-8.5%
C[C@@]12C(=O)N(c3cccc(F)c3)C(=O)N1[C@@H]1c3ccccc3OC[C@@H]1[C@H]2c1ccccc1,-100.8*,·,-3.3%,·,?,?
COc1ccc(C(=O)CSc2nc(C(C)(C)C)nc3ccccc23)cc1,?,·,10.4%,·,3.98µM*,?
COC(=O)c1ccc(C(=O)N(Cc2ccccc2)c2ccccc2)cc1,20.8,?,?,-27.6%[46.1 µM],?,30.3%
COCCN(C(=O)CSc1nnc(-c2ccccc2F)n1C)c1c(N)n(Cc2ccccc2)c(=O)[nH]c1=O,24.2,5.9%[46.1 µM],-0.1%,9.3%[46.1 µM],3.3%,-3.6%
COc1ccc(CNc2nn3c(-c4cccc(C(=O)N(C)C)c4)cnc3s2)cc1,-66.4*,·,·,·,·,0.0%
O=C(NCc1ccccn1)c1coc(=O)c(Br)c1,49.5,-1.3%,?,-12.9%,12.7%,20µM*
CCOC(=O)c1ccccc1N/C=C/C(=O)c1cccs1,53.8,-2.6%,-23.2%,?,?,14.1%
CC(=O)N1CCN(c2ccc(Oc3ccc([N+](=O)[O-])c(C(F)(F)F)c3)cc2)CC1,·,?,-29.8%,?,11.2µM*,?
Cc1ccc(C(C)CCN2CCOc3ccc(CN4CCOCC4)cc3C2)o1 (stereo unspecified),·,·,·,·,·,-7.8%
Cc1ccc2nc(C3CCN(S(=O)(=O)c4ccc5ccccc5c4)CC3)[nH]c2c1,-79.8*,?,·,?,?,·
COc1cc(-c2noc(-c3ccc(N4CCN(C)CC4)c([N+](=O)[O-])c3)n2)cc(OC)c1OC,17.6,6.5%[46.1 µM],·,4.3%[46.1 µM],·,-11.3%
N#Cc1ccc(NC(=O)CSc2nc3[nH]c(=O)cc(O)c3s2)cc1,-91.7*,·,1.7%,·,25.3%,-12.3%
SMILES,HCMV antiviral,LASV entry inh,SARS PLP yeast,Marburg entry inh,HCV inhibitor,FMDV inh
O=C(Nc1nc2ccc(Br)cc2s1)c1ccco1,114.8,?,-5.9%,?,-16.8%,11.6%
COc1ccc(-c2cn(CCc3c[nH]c4ccccc34)nn2)cc1,?,·,2.9%,·,?,2.9%
Cc1ccc(-n2ncc3c(N4CCCCC4)ncnc32)cc1Cl,-88.6*,?,·,·,·,25.1µM*
O=C1C=CC(=O)N1c1ccccc1N1C(=O)C=CC1=O,0.0,11.2µM*,·,?,?,?
CC(C)c1c(C(=O)N2CCN(CCO)CC2)cnn1-c1nccc(-c2cccs2)n1,·,·,·,·,·,-4.8%
O=C(Nc1ccc(OCC(=O)N2CCOCC2)cc1)c1ccccc1F,-26.6,?,1.2%,-29.9%[46.1 µM],2.2%,-11.8%
Oc1ccc(-c2csc(Nc3ncccn3)n2)c(O)c1,299.8,-22.1%,-0.4%,-25.8%[46.1 µM],13.0%,31.5%
Clc1ccc(-n2cccc2CN2CCOc3ccc(CN4CCOCC4)cc3C2)nc1,·,·,·,·,·,-6.0%
C=CCn1c(SCc2csc(C)n2)nc2sc3c(c2c1=O)CCCC3,-22.1,5.01µM*,-11.1%,?,?,?
Cn1c(=O)c2cc(NC(=O)Nc3cccnc3)ccc2n1Cc1ccc(Cl)cc1,-96.6*,·,·,·,·,6.8%
Cc1ccc(C(=O)N2c3ccccc3N(Cc3ccccc3)C(=O)C2(C)C)cc1,-92.9*,?,-36.0%,?,11.2µM*,·
CCC1CN(C(=O)Nc2cc(OC)cc(OC)c2)c2ccccc2S1 (stereo unspecified),-0.7,11.5%[46.1 µM],·,·,·,-13.2%
CCOC(=O)c1c(NC(=O)CSc2nc3cccnc3n2C)sc(C(C)=O)c1C,·,-10.4%,-4.8%,10µM*,?,28.2µM*
COc1ccc(S(=O)(=O)N(CCc2ccccc2)CC(=O)Nc2cc(Cl)ccc2C)cc1,-1.3,?,·,·,·,-8.6%
CC(=NO)c1ccc2c(c1)C(=NO)c1ccccc1-2,28.0,-0.2%,·,14.0%,?,9.0%
NC1=NC(=O)C2N=CN(COCCO)C2=N1 (stereo unspecified),·,·,·,4.3%,·,·
COCCNC(=O)c1cccc2c1C(=O)c1ccc(N3CCOCC3)cc1S2(=O)=O,-102.4*,·,-5.5%,·,0.0%,-3.6%
CCc1ccc(CNC(=O)c2ccc3c(c2)nc2n3CCOC2)cc1,-3.1,2.5%[46.1 µM],·,·,·,18.7%
CNS(=O)(=O)c1cn(CC(=O)NCc2ccc(N(C)C)cc2)cc1S(=O)(=O)NC,-27.7,21.7%,-0.7%,?,19.1%,4.4%
O=C(NC(=S)Nc1cccnc1)c1cccc(Br)c1,-27.4,1.4%[46.1 µM],-8.2%,?,-5.7%,0.0%
CCc1ccc(CNCc2c(C(=O)O)n(Cc3ccc(C)cc3)c3cc(C)ccc23)cc1,-93.8*,?,·,·,·,0.0%
Cc1cc(NC(=O)CCCS(=O)(=O)c2nc(-c3cccs3)cc(C(F)(F)F)n2)no1,123.2,?,6.2%,?,11.2µM*,?
C=CCn1c(SCN2C(=O)c3ccccc3C2=O)nc2ccc(Cl)cc2c1=O,20.8,3.0%,-3.3%,1.7%,-6.2%,15.8µM*
CCN1CCN(Cc2ccc(NC(=O)c3cc(NC(=O)c4cncc(-c5ccc(C#N)cc5)c4)cc(OC)c3)cc2C(F)(F)F)CC1,-99.4*,·,-0.8%,·,-13.2%[8.37 µM],-22.3%
O=C(CCCN1C(=O)/C(=C/c2cccs2)SC1=S)NNC(=O)c1ccccc1O,?,?,?,5.3%,?,-0.7%
CCOc1ccc(S(=O)(=O)c2c(C(=O)c3ccc(C)c(C)c3)cnc3ccccc23)cc1,-3.4,·,·,-13.0%[46.1 µM],·,-22.5%
